Assay results reported in PubChem BioAssay AID686979 (National Center for Advancing Translational Sciences (NCATS), 2013).
Screen size: about 420,000 compounds; about 50,000 (12%) were called active. Roughly 26% stayed inconclusive and do not appear here. Only a selection was taken, and actives are over-represented in it overall. A number with no mark means an inactive call. Calls follow the shape of the dose curve; as a rule, active = well fitted inhibition curve with a large enough effect; inconclusive = small, poorly fitted or top-dose-only effect; inactive = flat fitted curve, though single readings scatter.

Assay: qHTS for Inhibitors of human tyrosyl-DNA phosphodiesterase 1 (TDP1): qHTS in cells in presence of CPT; also: nearly all actives have a fitted effect of over 55% in size
Details: chicken DT40 Tdp1-/-;hTDP1 cells + 20 nM CPT, ATP luminescence, 48 h; series mostly up to 46.2 µM; activity change, negative = growth inhibition: at the top concentration
Method in brief: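 Chicken DT40 Tdp1-/- cells complemented with human TDP1, 400 cells/well, exposed to compounds plus 20 nM camptothecin for at least 48 h at 37 C; viability read as ATP content by CellTiter-Glo luminescence.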
% is scaled to controls: 0 for no effect and ±100 for the full control effect; potency is read from the fitted curve at half-maximal effect.

Row | SMILES | activity change, negative = growth inhibition | Potency
1 | CCCN(CC(=O)Nc1ccccc1C)C(=O)c1ccc2[nH]c3c(c2c1)CC(C)CC3 (centres undefined) |  | 20.6 µM (active)
2 | CCOC(=O)N1CCC(NC(=O)c2cnn3ccccc23)CC1 | -1.32% | 
3 | COc1ccc(NC(=O)CN2C(=O)CSC2=O)cc1 | 4.96% | 
4 | O=C(COC(=O)c1ccccc1NC(=O)c1ccco1)Nc1ccc2c(c1)OC(F)(F)O2 | -10.2% | 
5 | O=C(OCc1ccc([N+](=O)[O-])cc1)c1ccccn1 | 7.01% | 
6 | CCC1(C2CCN(Cc3cccnc3)CC2)NC(=O)N(CC2COc3ccccc3O2)C1=O (centres undefined) | -5.78% [at 9.04 µM] | 
7 | CN(CCC(=O)Nc1cc(S(=O)(=O)N(C)C)ccc1Cl)CC(=O)Nc1ccc(F)cc1 | 5.34% | 
8 | O=C(O)c1cccc(S(=O)(=O)N2CC=C(c3ccccc3)CC2)c1 | 7.01% | 
9 | COc1ccccc1OCc1ccc(C(=O)NC(C)c2ccccc2)o1 (centres undefined) | 1.09% | 
10 | CCOC(=O)Nc1ccc(NC(=O)OCC)cc1 | -20.3% | 
11 | NC(=O)CSc1oc(-c2cccs2)nc1S(=O)(=O)c1ccccc1 | 6.63% | 
12 | O=C(N/N=C/c1cccnc1)c1ccc(NC(=O)c2ccc(F)cc2)cc1 | 8.72% | 
13 | CC1(C)Cc2ccccc2-c2nnc(-c3cccc(O)c3)n21 | -0.381% | 
14 | CC(C)Oc1ccc(S(=O)(=O)N2CCOCC2)cc1NC(=O)C1CCCC1 | -10% | 
15 | O=C1NC(c2ccccc2)CCC1(Cl)Cl (centres undefined) | 3.71% | 
16 | C#CCOCCOCCOCCNc1nc(N2CCN(C(=O)Cn3cc(CCO)nn3)CC2)nc(N2CCN(C(=O)Cn3cc(CCCN=C(N)N)nn3)CC2)n1 | -17.4% | 
17 | Cc1ccc(NC(=O)COc2ccc(/C=C3/NC(=O)NC3=O)cc2)cc1 | -9.1% | 
18 | CCCS(=O)(=O)N1CCCC(C(=O)N2CCN(c3ccccc3)CC2)C1 (centres undefined) | -5.02% | 
19 | CCn1ccnc1CN1CCCC(C(=O)c2ccc3c4c(cccc24)CC3)C1 (centres undefined) |  | 7.31 µM (active)
20 | COc1ccc(OC)c(C(=O)c2ccc(Cl)cc2)c1 | 2.77% | 
21 | CNc1cnc(-c2cc(OC)c(OC)c(OC)c2)cn1 | 8.84% | 
22 | O=C1COc2ccc(C(=O)COC(=O)CCOc3ccccc3)cc2N1 | 2.06% | 
23 | CCCCc1nn2c(=O)cc(COC(=O)c3cccc(NC(=O)COc4ccccc4)c3)nc2s1 | -7.98% | 
24 | Cc1ccc(S(=O)(=O)N(Cc2ccc(Cl)cc2)c2ccccc2C(=O)NCc2cccnc2)cc1 |  | 18.4 µM (active)
25 | O=C1NC(c2ccccc2)Oc2ccccc21 (centres undefined) | -11.4% | 
26 | O=C1CSC(=S)N1c1ccc(Cl)c(Cl)c1 | -13.3% | 
27 | COc1ccccc1CNC(=O)CSc1nc(=O)n(Cc2ccncc2)c2c1CCC2 | -0.437% | 

Row | SMILES | activity change, negative = growth inhibition | Potency
28 | COc1cc(NS(=O)(=O)c2ccc3ccccc3c2)c2ncccc2c1 |  | 8.2 µM (active)
29 | COn1c(=O)c(=O)n(OC)c2ccccc21 | 0.332% | 
30 | COC(=O)C(Cc1c[nH]c2ccccc12)NC(=O)CCNC(=O)c1ccco1 (centres undefined) | 7.7% | 
31 | COc1ccccc1/C=N\Nc1cc(C)nc(-n2nc(C)cc2C)n1 |  | 6.51 µM (active)
32 | Clc1cc(NC2CCCCC2)ncn1 | -0.0944% | 
33 | COc1ccc2[nH]cc(CCNc3cc(-c4ccccc4CN(C)C)ncn3)c2c1 | -26.4% | 
34 | O=S(=O)(NCCc1ccc(F)cc1)c1cccc2cccnc12 | -15.1% | 
35 | COc1ccccc1C(=O)COC(=O)CNS(=O)(=O)c1ccc(NC(C)=O)cc1 | -12.6% | 
36 | COc1ccc(CCC(=O)Nc2ccc(Cl)c(S(=O)(=O)N3CCOCC3)c2)cc1OC |  | 23.1 µM (active)
37 | CC(C)CCOc1ccc(C(=O)Nc2cc(S(=O)(=O)N3CCOCC3)ccc2N2CCOCC2)cc1 |  | 9.2 µM (active)
38 | O=c1oc2ccccc2c(CNc2ccccc2)c1[N+](=O)[O-] | 3.02% | 
39 | NS(=O)(=O)c1ccc(NC(=O)C(=O)Nc2ccc3nc4n(c(=O)c3c2)CCCCC4)cc1 | 14.5% | 
40 | O=C(CN1CCN(c2ccc(O)cc2)CC1)Nc1ccc(-c2ccccc2)cc1 | -17.9% | 
41 | COCCn1cnc2c1c(=O)n(CC(=O)NN)c(=O)n2Cc1ccccc1 | -19.6% | 
42 | c1cncc(CNc2ccnc(-c3ccc4c(c3)OCO4)n2)c1 |  | 8.2 µM (active)
43 | CCOc1cc(/C=C2/N=C(c3ccc(C(C)(C)C)cc3)OC2=O)cc(Cl)c1OS(C)(=O)=O |  | 18.4 µM (active)
44 | C/C(=N\NC(=O)c1cc(-c2ccc(O)cc2)nc2ccccc12)c1cccnc1 |  | 20.6 µM (active)
45 | CCc1ccc(CN(C)C(=O)C2CCC(=O)N(Cc3cccc(OC)c3)C2)nc1 (centres undefined) | -25% | 
46 | Cc1cc(C)nc(NC(=O)c2cccc([N+](=O)[O-])c2)c1 | 0.531% | 
47 | COc1ccc(S(=O)(=O)NCc2ccc(C(=O)N(C)Cc3ccco3)cc2)cc1 | -26.5% | 
48 | CCCNC(=O)COc1coc(CN2CCN(Cc3ccccc3)CC2)cc1=O | -4.86% | 
49 | NC(=O)C1=C[C@H](c2csc3ccccc23)C[C@H](OCc2ccc(CO)cc2)O1 |  | 14.6 µM (active)
50 | CCOC(=O)c1sc(C)c2c1NC(C)(c1cccc3ccccc13)NC2=O (centres undefined) |  | 25.9 µM (active)
51 | Cc1ccc(S(=O)(=O)N2CC(O)C[C@H]2C(=O)OCC(=O)Nc2ccc(N3CCOCC3)cc2)cc1C (some centres undefined) | -0.832% | 
52 | Cc1ccc(N(C)C(=O)C2CCN(S(=O)(=O)c3ccc4c(c3)CCCN4C(=O)C3CCC3)CC2)cc1 |  | 23.1 µM (active)
53 | Nc1nc(NCC(=O)O)nc(N2CCCCCC2)c1[N+](=O)[O-] | 5.37% | 
54 | O=C(NCC1CCCO1)c1cc(-c2ccccc2)nc2ccccc12 (centres undefined) | -17% | 
